# Measurements: PubChem BioAssay (NCATS)
# Results filed as inconclusive are left out. Entries that show only a call come without a potency. Activity calls are given as the source filed them. Unless noted, calls come from the whole dose curve; as a rule, active = well fitted curve in the direction sought with a large enough effect in the repeat runs; inconclusive = weak or mixed curves; inactive = no such curve, though single readings can be large; an effect the other way counts as inactive or inconclusive.
# How the values were obtained:
# [1] = molecular target: Cytochrome P450 2D6 (Homo sapiens) (UniProt P10635); experiment: Cytochrome P450 family 2 subfamily D member 6 (CYP2D6) small molecule antagonists: luciferase biochemical (cell-free) qHTS assay (AID 1645840); note: nearly all actives have a fitted effect of over 55% in size
# Method in brief: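 P450-Glo CYP2D6 system: proluciferin substrate converted by enzyme to luciferin, read by luminescence proportional to activity. Enzyme-substrate mix with compound 10 min at room temperature, then NADPH regeneration 1 h before detection reagent.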
# [2] = molecular target: Cytochrome P450 2C9 (Homo sapiens) (UniProt P11712); experiment: Cytochrome P450 family 2 subfamily C member 9 (CYP2C9) small molecule antagonists: luciferase biochemical (cell-free) qHTS assay (AID 1645842); note: nearly all actives have a fitted effect of over 55% in size
# Method in brief: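 P450-Glo CYP2C9 system: proluciferin substrate with enzyme in mix containing 0.4% BSA, 10 min at room temperature, then NADPH regeneration solution added and incubated 1 h at 37C. Detection reagent stopped reaction; luminescence read after 20 min as RLU.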
# [3] = Primary qHTS for inhibitors of nuclear receptor binding SET domain protein 2 (NSD2) in an isogenic RCH-ACV NSD2 p.E1099K mutant (9B) (AID 1645876; active = well fitted curve in the direction sought with a large enough effect; an effect the other way counts as inactive or inconclusive; note: nearly all actives have a fitted effect of over 70% in size)
# [4] = Primary qHTS for inhibitors of nuclear receptor binding SET domain protein 2 (NSD2) in an RCH-ACV wild type WT cells (2C) (AID 1645877; active = well fitted curve in the direction sought with a large enough effect; an effect the other way counts as inactive or inconclusive; note: nearly all actives have a fitted effect of over 70% in size)
# Potency is the fitted concentration of half-maximal effect.
# Sequence of Cytochrome P450 2D6 (Homo sapiens) (P10635 whole entry, looked up): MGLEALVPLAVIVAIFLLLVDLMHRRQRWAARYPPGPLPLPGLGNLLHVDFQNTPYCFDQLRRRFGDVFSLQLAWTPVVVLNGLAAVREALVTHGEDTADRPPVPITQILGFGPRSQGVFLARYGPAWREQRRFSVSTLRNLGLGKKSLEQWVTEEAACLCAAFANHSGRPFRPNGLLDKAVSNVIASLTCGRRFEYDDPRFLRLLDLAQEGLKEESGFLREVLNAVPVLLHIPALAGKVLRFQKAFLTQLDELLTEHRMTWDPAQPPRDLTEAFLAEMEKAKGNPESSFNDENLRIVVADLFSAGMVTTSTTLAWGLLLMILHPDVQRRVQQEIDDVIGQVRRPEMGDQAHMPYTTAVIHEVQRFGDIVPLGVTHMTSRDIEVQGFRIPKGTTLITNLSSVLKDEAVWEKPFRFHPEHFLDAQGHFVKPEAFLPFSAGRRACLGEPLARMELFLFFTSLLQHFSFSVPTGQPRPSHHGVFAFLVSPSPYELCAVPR
# Sequence of Cytochrome P450 2C9 (Homo sapiens) (P11712 whole entry, looked up): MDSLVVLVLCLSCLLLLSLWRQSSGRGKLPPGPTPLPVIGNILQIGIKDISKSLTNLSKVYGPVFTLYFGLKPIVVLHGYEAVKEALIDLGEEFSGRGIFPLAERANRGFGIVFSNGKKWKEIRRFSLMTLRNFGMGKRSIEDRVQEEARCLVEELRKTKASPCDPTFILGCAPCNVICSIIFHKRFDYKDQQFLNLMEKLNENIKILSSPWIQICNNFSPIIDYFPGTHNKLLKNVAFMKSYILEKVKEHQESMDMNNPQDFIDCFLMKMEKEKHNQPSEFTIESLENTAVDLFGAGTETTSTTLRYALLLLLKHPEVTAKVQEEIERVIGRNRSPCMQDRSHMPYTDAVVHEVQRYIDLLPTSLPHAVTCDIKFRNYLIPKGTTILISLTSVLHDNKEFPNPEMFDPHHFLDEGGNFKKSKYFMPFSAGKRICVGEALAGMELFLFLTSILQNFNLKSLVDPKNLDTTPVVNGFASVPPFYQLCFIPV
SMILES,Potency [1],Potency [2],Potency [3],Potency [4]
CCCCCC[C@@H](CCC)C(=O)O,inactive,inactive,inactive,inactive
COC(=O)/C=C\C(=O)OC,inactive,inactive,inactive,inactive
Cn1c(=O)c2c(ncn2CC(=O)O)n(C)c1=O,inactive,inactive,inactive,inactive
CN1C(=O)c2ccccc2C1=O,inactive,inactive,inactive,inactive
Cc1ccc2ccc(Cl)cc2n1,inactive,inactive,inactive,inactive
CCC(C(=O)NC(=O)NC(C)=O)c1ccccc1 (stereo not drawn),inactive,inactive,inactive,inactive
CC(NC(CCc1ccccc1)C(=O)O)C(=O)N1C(=O)N(C)CC1C(=O)O (stereo not drawn),inactive,inactive,inactive,inactive
CN1Cc2cc(C(=O)N3CCC(C4CCNCC4)CC3)ccc2NC(CC(=O)O)C1=O (stereo not drawn),inactive,inactive,inactive,inactive
Cc1nc([N+](=O)[O-])cn1-c1ccc([N+](=O)[O-])cc1,inactive,inactive,inactive,inactive
Cc1ccccc1N1CCN(CCc2nnc3n2CCCC3)CC1,13.8 µM (active),inactive,inactive,inactive
CC(=O)N(c1onc(C)c1C)S(=O)(=O)c1ccc(N)cc1,inactive,inactive,inactive,inactive
CC(=O)O[C@H]1CC[C@@]2(C)C(=CC[C@@H]3[C@@H]2CC[C@]2(C)C(C(C)=O)=CC[C@@H]32)C1,inactive,inactive,inactive,inactive
Cc1oc(=O)oc1COC(=O)[C@@H]1N2C(=O)[C@@H](NC(=O)[C@H](N)c3ccccc3)[C@H]2SC1(C)C,inactive,inactive,inactive,inactive
CCCC(=O)Nc1ccc(O)c(C(C)=O)c1,inactive,inactive,inactive,inactive
O=C(CCCCC(=O)Nc1c(I)cc(I)c(C(=O)O)c1I)Nc1c(I)cc(I)c(C(=O)O)c1I,inactive,inactive,inactive,inactive
NS(=O)(=O)c1ccc(N2CCCCS2(=O)=O)cc1,inactive,inactive,inactive,inactive

SMILES,Potency [1],Potency [2],Potency [3],Potency [4]
CCC(C(=O)OCCN1CCOC(c2ccccc2)C1C)c1ccccc1 (stereo not drawn),1.74 µM (active),2.19 µM (active),inactive,inactive
Cc1c(F)cc2c(=O)c(C(=O)O)cn3c2c1CCC3C (stereo not drawn),inactive,inactive,inactive,inactive
Cc1ccc(C(C)OC(=O)C2(C)CCC(C(=O)O)C2(C)C)cc1 (stereo not drawn),inactive,inactive,inactive,inactive
C/C=C(/C(=C/C)c1ccc(OC(C)=O)cc1)c1ccc(OC(C)=O)cc1,inactive,17.4 µM (active),5.31 µM (active),3.76 µM (active)
CC(=O)OC[C@H]1O[C@@H](OC(C)=O)[C@H](OC(C)=O)[C@@H]1OC(C)=O,inactive,inactive,inactive,inactive
Nc1ccc(C(=O)OCC(O)CO)cc1 (stereo not drawn),inactive,inactive,inactive,inactive
CN1CCN(N)CC1,inactive,inactive,inactive,inactive
COCCc1ccccn1,inactive,inactive,inactive,inactive
CO[C@@H]1[C@@H](OC)[C@H](C)[C@@](O)(CC(=O)O)O[C@H]1[C@H](C)[C@H]1O[C@@]2(CC[C@@](C)([C@H]3CC[C@@](C)([C@@H]4O[C@@H]([C@H]5O[C@](C)(O)[C@H](C)C[C@@H]5C)C[C@@H]4OC4C[C@H](OC)[C@@H](OC)[C@H](C)O4)O3)O2)C[C@H](O)[C@H]1C (stereo partly drawn),inactive,inactive,0.596 µM (active),0.531 µM (active)
CCOC(=O)C(O)c1ccccc1 (stereo not drawn),inactive,inactive,inactive,inactive
O=C(O)CCCC[C@@H]1SC[C@@H]2NC(=O)N[C@@H]21,inactive,inactive,inactive,inactive
CN1Cc2cc(C(=O)N3CCC(C4CCNCC4)CC3)ccc2N[C@@H](CC(=O)O)C1=O,inactive,inactive,inactive,inactive
CCOC(=O)N1CCC(Nc2ccc(Cl)cc2N)CC1,7.76 µM (active),8.71 µM (active),13.3 µM (active),11.9 µM (active)
CC(C)(C)C(O)/C=C/c1ccc2c(c1)OCO2 (stereo not drawn),11 µM (active),3.09 µM (active),inactive,inactive
CC(=O)O[C@@H]1CC2C3CCc4cc(OC(=O)c5ccccc5)ccc4C3CCC2(C)[C@H]1OC(C)=O (stereo partly drawn),inactive,inactive,inactive,inactive
CN(CC1(C)CCCO1)S(=O)(=O)c1ccc(Cl)c(S(N)(=O)=O)c1 (stereo not drawn),inactive,inactive,inactive,inactive
